According to PubChem BioAssay:
Where “and” joins values, the source holds several entries; their conditions need not be identical. Equal values may be shown once. Calls of active or inactive are those of the source.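 How the source made its calls: active means thallium flux through the channel raised or lowered by more than 3 SD from vehicle-only wells, actives on both sides; inactive means the rest.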

Assays:
Assay in all cases: modulators of BK channel variants, profiling panel, selectivity assay, cell-based, U2OS BacMam, thallium flux, beta subunits (AID 1259406);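 further: initial slope of Thallos dye fluorescence rise after thallium is added; log ratio against the mean of 0.3% DMSO vehicle wells on the same plate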
F380Y/beta2Delta = settings: at 30 µM
F380Y/beta4 = settings: at 30 µM
[1] = biological target: Calcium-activated potassium channel subunit alpha-1 (Homo sapiens) + Leucine-rich repeat-containing protein 26 (Homo sapiens) (UniProt Q12791+Q2I0M4); settings: F380Y/Slo1WT/gamma1, at 30 µM
Chain of Calcium-activated potassium channel subunit alpha-1 (Homo sapiens) + Leucine-rich repeat-containing protein 26 (Homo sapiens) (Q2I0M4 whole entry, looked up, one chain of several): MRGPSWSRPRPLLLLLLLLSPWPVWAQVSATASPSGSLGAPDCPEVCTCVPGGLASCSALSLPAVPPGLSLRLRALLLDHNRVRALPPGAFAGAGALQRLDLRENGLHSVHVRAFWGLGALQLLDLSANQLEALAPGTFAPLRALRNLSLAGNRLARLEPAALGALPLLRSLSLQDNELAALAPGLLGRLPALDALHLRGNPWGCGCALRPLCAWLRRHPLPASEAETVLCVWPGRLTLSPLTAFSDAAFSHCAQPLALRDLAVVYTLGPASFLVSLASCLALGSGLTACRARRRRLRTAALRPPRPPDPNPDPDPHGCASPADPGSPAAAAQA

R275C = settings: at 30 µM
R275C/beta1 = settings: at 30 µM
R275C/beta2Delta = settings: at 30 µM
R275C/beta4 = settings: at 30 µM
R275C/Slo1WT/beta2 = settings: at 30 µM

Measured: log fold change Tl+ flux

COC1=C(OC)C(=O)C(CCCCCCCCCCO)=C(C)C1=O
active: F380Y/beta2Delta -0.557 | F380Y/beta4 -0.388 | [1] -0.413 | R275C -0.199 | R275C/beta2Delta -0.151 | R275C/beta4 -0.0932
inactive: R275C/beta1 -0.0599 | R275C/Slo1WT/beta2 -0.0534

CNCC(O)c1ccc(O)c(O)c1 (stereo not given)
inactive: F380Y/beta2Delta 0.0367 | F380Y/beta4 -0.0084 | [1] 0.0503 | R275C 0.0399 | R275C/beta1 -0.0203 | R275C/beta2Delta -0.0287 | R275C/beta4 -0.0313 | R275C/Slo1WT/beta2 -0.0974

COc1ccc2nc(S(=O)Cc3ncc(C)c(OC)c3C)[nH]c2c1 (stereo not given)
inactive: F380Y/beta2Delta 0.0168 | F380Y/beta4 0.00709 | [1] 0.0324 | R275C 0.00389 | R275C/beta1 0.0492 | R275C/beta2Delta 0.00389 | R275C/beta4 0.0199 | R275C/Slo1WT/beta2 0.0436

Cc1[nH]c(=O)c(C#N)cc1-c1ccncc1
inactive: F380Y/beta2Delta -0.015 | F380Y/beta4 -0.0201 | [1] 0.0127 | R275C -0.0168 | R275C/beta1 -0.000763 | R275C/beta2Delta 0.0393 | R275C/beta4 0.0209 | R275C/Slo1WT/beta2 0.0443

COc1cc(C)nc(-n2nc(C)cc2OC)n1
inactive: F380Y/beta2Delta -0.0214 | F380Y/beta4 -0.018 | [1] -0.00579 | R275C 0.031 | R275C/beta1 0.00544 | R275C/beta2Delta 0.0107 | R275C/beta4 -0.0217 | R275C/Slo1WT/beta2 -0.00369

CC(=O)NS(=O)(=O)c1ccc(N)cc1
inactive: F380Y/beta2Delta 0.0558 | F380Y/beta4 0.0262 | [1] -0.0364 | R275C 0.0168 | R275C/beta1 -0.00538 | R275C/beta2Delta -0.00501 | R275C/beta4 -0.00232 | R275C/Slo1WT/beta2 0.00853

Clc1ccc2nsnc2c1NC1=NCCN1
inactive: F380Y/beta2Delta -0.0575 | F380Y/beta4 -0.0136 | [1] 0.00637 | R275C 0.0392 | R275C/beta1 0.0375 | R275C/beta2Delta -0.063 | R275C/beta4 0.0661 | R275C/Slo1WT/beta2 0.00517

CC(C)(C(=O)c1cccnc1)c1cccnc1
inactive: F380Y/beta2Delta -0.0492 | F380Y/beta4 -0.00737 | [1] -0.0176 | R275C -0.0634 | R275C/beta1 0.0377 | R275C/beta2Delta -0.0241 | R275C/beta4 0.0328 | R275C/Slo1WT/beta2 0.0667

CC(C)(C)C(O)/C=C/c1ccc2c(c1)OCO2 (stereo not given)
inactive: F380Y/beta2Delta -0.034 | F380Y/beta4 0.0193 | [1] 0.00833 | R275C -0.0106 | R275C/beta1 0.0195 | R275C/beta2Delta -0.0731 | R275C/beta4 -0.0258 | R275C/Slo1WT/beta2 -0.0107

C[C@H](NC(CCc1ccccc1)C(=O)O)C(=O)N1CCC[C@H]1C(=O)O (stereo not given in full)
active: R275C/Slo1WT/beta2 0.0874
inactive: F380Y/beta2Delta 0.0235 | F380Y/beta4 0.0162 | [1] -0.0317 | R275C -0.0419 | R275C/beta1 0.0208 | R275C/beta2Delta 0.0297 | R275C/beta4 0.0258

CCCN[C@H]1CCc2nc(N)sc2C1
inactive: F380Y/beta2Delta 0.0149 and -0.064 | F380Y/beta4 0.049 | [1] -0.0398 and 0.00679 | R275C -0.0132 and -0.0398 | R275C/beta1 -0.0125 and -0.021 | R275C/beta2Delta -0.0052 and -0.0245 | R275C/beta4 0.000139 | R275C/Slo1WT/beta2 0.0182

CC(C(=O)O)c1ccc(CC2CCCC2=O)cc1 (stereo not given)
inactive: F380Y/beta2Delta -0.0349 | F380Y/beta4 -0.0649 | [1] -0.0398 | R275C -0.0259 | R275C/beta1 0.00328 | R275C/beta2Delta 0.0267 | R275C/beta4 -0.000172 | R275C/Slo1WT/beta2 0.00782

CC(C)(C)NC(=O)[C@@H]1CN(Cc2cccnc2)CCN1C[C@@H](O)C[C@@H](Cc1ccccc1)C(=O)N[C@H]1c2ccccc2C[C@H]1O
active: R275C/Slo1WT/beta2 0.101
inactive: F380Y/beta2Delta -0.0728 | F380Y/beta4 -0.0768 | [1] 0.0169 | R275C -0.0278 | R275C/beta1 -0.00667 | R275C/beta2Delta -0.0261 | R275C/beta4 0.0581

CN(C)CC[C@@H](c1ccc(Br)cc1)c1ccccn1
inactive: F380Y/beta2Delta -0.012 | F380Y/beta4 0.0692 | [1] 0.0361 | R275C -0.0783 | R275C/beta1 0.0411 | R275C/beta2Delta 0.0403 | R275C/beta4 0.00601 | R275C/Slo1WT/beta2 0.00129

N#Cc1ccc(C(c2ccc(C#N)cc2)n2cncn2)cc1
inactive: F380Y/beta2Delta 0.0563 | F380Y/beta4 0.0185 | [1] 0.0131 | R275C -0.0506 | R275C/beta1 -0.0148 | R275C/beta2Delta -0.0137 | R275C/beta4 -0.0251 | R275C/Slo1WT/beta2 0.00776

CCOC(=O)c1ncn2c1CN(C)C(=O)c1cc(F)ccc1-2
inactive: F380Y/beta2Delta -0.0461 | F380Y/beta4 -0.0546 | [1] -0.0345 | R275C 0.00689 | R275C/beta1 0.00279 | R275C/beta2Delta 0.0168 | R275C/beta4 0.000313 | R275C/Slo1WT/beta2 0.022

COC(=O)C1=C(C)NC(C)=C(C(=O)O[C@@H]2CCCN(Cc3ccccc3)C2)[C@@H]1c1cccc([N+](=O)[O-])c1
active: R275C/beta1 0.192 | R275C/beta2Delta 0.191
inactive: F380Y/beta2Delta -0.042 | F380Y/beta4 -0.0532 | [1] -0.0108 | R275C -0.0526 | R275C/beta4 -0.0168 | R275C/Slo1WT/beta2 -0.0109

Cc1[nH]cnc1CN1CCc2c(c3ccccc3n2C)C1=O
inactive: F380Y/beta2Delta -0.0209 | F380Y/beta4 -0.0392 | [1] 0.00572 | R275C -0.066 | R275C/beta1 0.0308 | R275C/beta2Delta -0.0141 | R275C/beta4 0.0279 | R275C/Slo1WT/beta2 0.0535

CC(N)C12CC3CC(CC(C3)C1)C2 (stereo not given)
inactive: F380Y/beta2Delta 0.0577 | F380Y/beta4 0.0485 | [1] 0.0164 | R275C 0.0361 | R275C/beta1 -0.0211 | R275C/beta2Delta 0.0568 | R275C/beta4 0.04 | R275C/Slo1WT/beta2 0.0291

COc1ccccc1OCC(O)CN1CCN(CC(=O)Nc2c(C)cccc2C)CC1 (stereo not given)
inactive: F380Y/beta2Delta 0.0304 | F380Y/beta4 -0.01 | [1] -0.0153 | R275C -0.0477 | R275C/beta1 0.0435 | R275C/beta2Delta 0.00123 | R275C/beta4 0.0205 | R275C/Slo1WT/beta2 0.0142

CC(c1cc2ccccc2s1)N(O)C(N)=O (stereo not given)
inactive: F380Y/beta2Delta 0.0219 | F380Y/beta4 0.0185 | [1] 0.0287 | R275C 0.00217 | R275C/beta1 0.0284 | R275C/beta2Delta 0.0541 | R275C/beta4 -0.0188 | R275C/Slo1WT/beta2 0.0381

Cn1nnc2c(C(N)=O)ncn2c1=O
inactive: F380Y/beta2Delta -0.0261 | F380Y/beta4 -0.0309 | [1] 0.0144 | R275C -0.00524 | R275C/beta1 -0.0169 | R275C/beta2Delta 0.0357 | R275C/beta4 -0.0137 | R275C/Slo1WT/beta2 0.06

O=C1c2cccc3c2[C@H](CCC3)CN1[C@@H]1CN2CCC1CC2
inactive: F380Y/beta2Delta 0.0262 | F380Y/beta4 0.0479 | [1] 0.0044 | R275C -0.0177 | R275C/beta1 -0.00783 | R275C/beta2Delta 0.00552 | R275C/beta4 -0.0169 | R275C/Slo1WT/beta2 -0.0269

O=C(O)/C=C/c1ccc(Cn2ccnc2)cc1
inactive: F380Y/beta2Delta -0.0133 | F380Y/beta4 0.00948 | [1] -0.0199 | R275C 0.0013 | R275C/beta1 0.0161 | R275C/beta2Delta 0.00561 | R275C/beta4 -0.0096 | R275C/Slo1WT/beta2 0.0187

CC1(C)O[C@@H]2C[C@H]3[C@@H]4C[C@H](F)C5=CC(=O)C=C[C@]5(C)[C@@]4(F)[C@@H](O)C[C@]3(C)[C@]2(C(=O)CO)O1
active: F380Y/beta2Delta 0.13 | F380Y/beta4 0.186 | R275C/beta1 0.14 | R275C/beta2Delta 0.157
inactive: [1] 0.0484 | R275C 0.0785 | R275C/beta4 0.0574 | R275C/Slo1WT/beta2 0.0265

COc1cc2nc(N3CCN(C(=O)C4CCCO4)CC3)nc(N)c2cc1OC (stereo not given)
inactive: F380Y/beta2Delta -0.00319 | F380Y/beta4 0.00186 | [1] -0.0172 | R275C 0.0113 | R275C/beta1 -0.0224 | R275C/beta2Delta -0.0771 | R275C/beta4 -0.0968 | R275C/Slo1WT/beta2 -0.0619

Cc1c(O)cccc1C(=O)N[C@@H](CSc1ccccc1)[C@H](O)CN1C[C@H]2CCCC[C@H]2C[C@H]1C(=O)NC(C)(C)C
active: R275C/beta1 0.237
inactive: F380Y/beta2Delta -0.0274 | F380Y/beta4 0.0671 | [1] 0.0165 | R275C -0.105 | R275C/beta2Delta -0.0795 | R275C/beta4 -0.0349 | R275C/Slo1WT/beta2 -0.0218

CCCOc1ccc(C(=O)OCCN(CC)CC)cc1N
inactive: F380Y/beta2Delta 0.0489 | F380Y/beta4 0.0262 | [1] 0.00339 | R275C 0.0442 | R275C/beta1 -0.0232 | R275C/beta2Delta 0.0224 | R275C/beta4 0.00943 | R275C/Slo1WT/beta2 -0.0584

Nc1nnc(-c2cccc(Cl)c2Cl)c(N)n1
inactive: F380Y/beta2Delta -0.0167 | F380Y/beta4 -0.0171 | [1] 0.000443 | R275C 0.00303 | R275C/beta1 0.00854 | R275C/beta2Delta 0.0465 | R275C/beta4 -0.0247 | R275C/Slo1WT/beta2 -0.000749

CN(C/C=C/C#CC(C)(C)C)Cc1cccc2ccccc12
inactive: F380Y/beta2Delta -0.0506 | F380Y/beta4 -0.0252 | [1] 0.0229 | R275C -0.0273 | R275C/beta4 -0.00168 | R275C/Slo1WT/beta2 0.012
active: R275C/beta1 -0.3 | R275C/beta2Delta -0.238
